The values that follow come from PubChem BioAssay AID2685 (National Center for Advancing Translational Sciences (NCATS), 2010).

Molecules are shown by their SMILES. The whole screen tested about 320,000 compounds, of which about 2,100 (0.66%) were called active. Roughly 53% stayed inconclusive and do not appear here. Calls follow the shape of the dose curve; as a rule, active = well fitted inhibition curve with a large enough effect in the signal ratio, with a control signal flat (not every such curve was filed as active); inconclusive = small, poorly fitted or top-dose-only effect, or effect the other way, or a change in a side signal; inactive = flat fitted curve, though single readings scatter; the % refers to the signal ratio. The entries come from a sample that favours actives as a whole.
Potency is read from the fitted curve at half-maximal effect.

The test can be described thus: qHTS Assay for Lipid Storage Modulators in Drosophila S3 Cells.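 As to cell number change: cells counted by Cell Tracker Red CMTPX staining in the red channel.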 As to lipid storage change, negative = inhibition: % is scaled to controls: 0 for no effect and ±100 for the full control effect. As to conditions: BODIPY lipid droplet fluorescence, 18-24 h, cells fed with added oleic acid; cell number change: measured here: cell count max response; series mostly up to 46.1 µM; lipid storage change, negative = inhibition: at the top concentration. The method in brief:
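Laser-scanning cytometry quantifies lipid droplet accumulation (500–530 nm total intensity; droplet/cell object ratio) in oleic acid-fed (400 uM added) Drosophila S3 cells treated with a concentration series. 20 uM Triacsin C defined 100% inhibition.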
With `CCc1cccc(NC(=O)CCCn2nc(CC)n3c(cc4occc43)c2=O)c1`, the Potency was 20.6 µM (active) and the cell number change was -27.3%.
Consider `Cc1ccc(NC(=O)C2(N(C(=O)Cn3nnnc3N)c3ccc(C)cc3)CCCCC2)cc1`, for which the “lipid storage change, negative = inhibition” value is 20% (inactive) and the cell number change is -7.84%.
For `CSC1=NCCN1C(=O)c1c(F)cccc1F`, in that order: 3% (inactive) and 10.5%.
On the same counts, the results for `O=C(Nc1ccc(Cl)cc1)Nc1nnc(Cc2ccc([N+](=O)[O-])cc2)s1` are 7.97% (inactive) and 3.06%.
On the same counts, the results for `Cc1ccc(C(=O)NNc2ncnc3c2cnn3C)cc1` are 3.58% (inactive) and -1.39%.
`Clc1ccccc1-c1ncnc2ccc(Br)cc12`: the “lipid storage change, negative = inhibition” value is -0.0835% (inactive) and the cell number change was -18.5%.
In the case of `CCCCNC(=O)CCn1c(=O)c2cccn2c2ccc(F)cc21`, the “lipid storage change, negative = inhibition” value was -5.76% (inactive) and the cell number change is -8.11%.
For `COc1ccc(CCN2C(=O)/C(=C\c3ccco3)SC2=S)cc1OC`, in that order: -6.07% (inactive) and -20.3%.
As to `CC1CC(C)CN(CCCNC(=O)C2CCCN(c3ncnc4c3nc3n4CCCCC3)C2)C1` (configuration not stated), the result was inactive and the cell number change was 27%.
As to `COC(=O)c1ccccc1NC(=O)C1=CC(c2cccs2)=NS(=O)(=O)N1C`, the “lipid storage change, negative = inhibition” value was 14.1% (inactive) and the cell number change was determined as 5.19%.
Consider `COC(=O)C1CCN(C(=O)C23CCC(C)(C(=O)O2)C3(C)C)CC1` (configuration not stated), for which the “lipid storage change, negative = inhibition” value is -21.8% (inactive).
Take `Cc1cc(Cl)c(Cl)cc1S(=O)(=O)NCCCn1ccnc1`: the Potency is 6.51 µM (active) and the cell number change stood at -5.8%.
For `CN(C)S(=O)(=O)c1ccc(C(=O)NCCOc2ccc(F)cc2)cc1`, the Potency was 18.4 µM (active) and the cell number change is 5.77%.
In the case of `Cc1cc(C)n(-c2nnc(C)n2/N=C/c2ccc(O)cc2)n1`, the “lipid storage change, negative = inhibition” value was 11.6% (inactive) and the cell number change amounted to -6.41%.
For `Oc1ccc(C[C@H]2CNCCN2CC2(c3ccccc3)CC2)cc1`, in that order: -18.7% (inactive) and 19.8%.
On to `COCC(=O)Nc1nnc(COc2ccc(Cl)cc2)s1`, for which the “lipid storage change, negative = inhibition” value is 1.56% (inactive) and the cell number change was -17.4%.
In the case of `CCCCCCNC(=O)c1cc(-c2ccco2)nc2ccccc12`, the compound was classed as inactive and the cell number change was -17.2%.
Take `COc1cc(C(=O)Nc2ccc3c(c2)C(=O)N(CCC(=O)O)C3=O)cc(OC)c1OC`: the “lipid storage change, negative = inhibition” value was 3.95% (inactive) and the cell number change came out at 1.68%.
As to `O=C(CN1CCN(S(=O)(=O)c2ccccc2)CC1)Nc1ccccc1C(=O)c1ccccc1`, the compound was classed as inactive and the cell number change was found to be 4.18%.
In the case of `CCCCn1nnnc1SCC(=O)NNC(=O)c1ccco1`, the “lipid storage change, negative = inhibition” value was -4.32% (inactive) and the cell number change was 1.07%.
As for `COc1cccc2cc(C(=O)NCCc3ccccc3)c(=O)oc12`, the “lipid storage change, negative = inhibition” value is 6.67% (inactive) and the cell number change is 4.66%.
Regarding `COc1ccc(OC)c(S(=O)(=O)Nc2ccc3oc(C)c(C(C)=O)c3c2)c1`, the outcome was inactive and the cell number change is -9.21%.
As for `CCOC(=O)N1CCN(C(=O)CCc2cc(OC)c(OC)c(OC)c2)CC1`, the “lipid storage change, negative = inhibition” value was 19.9% (inactive) and the cell number change was 18.4%.
On to `CS(=O)(=O)N(CC(=O)N1CCc2ccccc2C1)Cc1ccc(F)cc1`, for which the Potency was 0.13 µM (active) and the cell number change was -12.3%.
Turning to `COc1ccc(N2CCN(C(=O)C3CCN(S(=O)(=O)c4ccc5c(c4)oc(=O)n5C)CC3)CC2)cc1`, the compound was classed as inactive.
`Cc1cc(C)cc(N(CC(=O)NC2CCCCC2)C(=O)c2csnn2)c1`: the Potency was 6.51 µM (active) and the cell number change is 3.85%.
Regarding `COc1ccc(OCc2cc(C(=O)N(C)C(C)c3ccon3)no2)c(Cl)c1` (configuration not stated), the compound was classed as inactive and the cell number change is -9.97%.
As for `CC(C)C(OC(=O)CCC(=O)Nc1nccs1)C(=O)NC1CCCCC1` (configuration not stated), the “lipid storage change, negative = inhibition” value was 0.168% (inactive) and the cell number change is 7.34%.
On to `COc1cccc(-c2nn(-c3ccc(C)cc3)cc2C(=O)N(C)CC(=O)Nc2cccc(F)c2)c1`, for which the Potency was 6.51 µM (active) and the cell number change is -27.2%.
For `COc1ccc(/C=N/S(=O)(=O)c2ccc(C)cc2)cc1`, the “lipid storage change, negative = inhibition” value was -20.7% (inactive).
As to `CC12CC(c3ccccc3O1)C(C(=O)N1CCOCC1)C(=O)N2` (configuration not stated), the “lipid storage change, negative = inhibition” value was 1.33% (inactive) and the cell number change worked out at -1.42%.
For `CCc1ccc(Nc2cnn(C34CC5CC(CC(CC(=O)O)(C5)C3)C4)c(=O)c2Cl)cc1`, in that order: 7.65% (inactive) and 8.4%.
`COc1ccc(NC2CCCN(C(=O)CSc3ccncc3)C2)cc1` (configuration not stated): the Potency was 0.231 µM (active) and the cell number change was -29%.
With `CC1CC(C)CN(C(=O)COC(=O)Cc2c[nH]c3ccccc23)C1` (configuration not stated), the “lipid storage change, negative = inhibition” value was 23% (inactive).
For `CCc1cc[n+](C2=C([O-])c3ccccc3C(=O)/C2=N\S(=O)(=O)c2cccs2)cc1`, the Potency is 1.84 µM (active) and the cell number change was 2.59%.
As for `COc1ccc(S(=O)(=O)N2CCCC2)c2ccccc12`, the compound was classed as inactive and the cell number change is 12.2%.
For `CCn1c(=O)cc(OCC(=O)Nc2ccccc2N2CCN(C)CC2)c2ccccc21`, in that order: “inactive” and 6.65%.
Regarding `CCOC(=O)C1=C(COC(=O)c2cc(OC)c(OC)c(OC)c2)NC(=O)NC1C` (configuration not stated), the “lipid storage change, negative = inhibition” value was 4.7% (inactive) and the cell number change is -11.6%.
On the same counts, the results for `O=C(N/N=C/C=C/c1ccc([N+](=O)[O-])cc1)C1COc2ccccc2O1` (configuration not stated) are 1.32% (inactive) and -22.4%.
In the case of `CC(NC(=O)CCC(=O)NC(C)C1COc2ccccc2O1)C1COc2ccccc2O1` (configuration not stated), the “lipid storage change, negative = inhibition” value is -3.23% (inactive) and the cell number change was -1.04%.
As to `CCOC(=O)Nc1ccc(S(=O)(=O)N2CCC(C)CC2)cc1`, the “lipid storage change, negative = inhibition” value is 6% (inactive) and the cell number change was determined as 5.9%.
In the case of `COc1ccc(NC(=O)CSc2nncs2)cc1S(N)(=O)=O`, the “lipid storage change, negative = inhibition” value was -14% (inactive).
Regarding `N=C(N)Sc1nc(N2CCCCC2)nc(N2CCCCC2)n1`, the “lipid storage change, negative = inhibition” value was -23.5% (inactive) and the cell number change was 2.17%.
Turning to `CN(C(=O)COC(=O)CCc1nc2ccccc2c(=O)[nH]1)C1CCS(=O)(=O)C1` (configuration not stated), the “lipid storage change, negative = inhibition” value was -17.9% (inactive) and the cell number change worked out at -1.94%.
Take `O=C(NCCN1C(=O)S/C(=C\c2ccc(Cl)cc2Cl)C1=O)C1=COCCO1`: the Potency is 20.6 µM (active).
With `COc1ccccc1-n1c(C)cc(SC)c(C(C)=O)c1=S`, the compound was called inactive.
Consider `CC(C(=O)NC1CCCC1)N(c1ccc(Oc2ccccc2)cc1)S(C)(=O)=O` (configuration not stated), for which the compound was classed as inactive and the cell number change stood at 11.4%.
Consider `COc1ccc(OC)c(NC(=O)CSc2ncccc2C(=O)O)c1`, for which the result was inactive.
For `Cc1cc(-c2ccc(Cl)cc2Cl)c(C#N)c(=O)[nH]1`, the compound was called inactive.
`O=C1NN(c2ccc(Cl)c(Cl)c2)C(=O)/C1=C/c1cccc(OC(=O)c2cccs2)c1`: the Potency is 23.1 µM (active) and the cell number change is -11.7%.
`CCOc1ccccc1C(=O)NC(CO)C(=O)O` (configuration not stated): the Potency is 20.6 µM (active) and the cell number change is -20.4%.
On the same counts, the results for `O=C(NCCNC(=O)c1ccccc1O)c1ccccc1O` are 9.2 µM (active) and -28.8%.
As for `CCOC(=O)C(O)(CC(=O)Nc1cc(F)ccc1C)C(F)(F)F` (configuration not stated), the result was inactive and the cell number change is 6.77%.
